In all, about 69,000 compounds went through this assay and about 8,600 (12%) showed an effect of 50% or more. What follows is part of a selection rich in strong results, with near analogues and random picks from the rest.

The assay has as its system Plasmodium berghei. The experiment in a line: Screen against P. berghei liver stage (PbLuc), transformed with Luciferase, at 10uM. Particulars: tested at 10 uM. Type of assay: functional, HepG2.
As for `CC(=O)N[C@@H]1CN(C(=O)CC2CC2)C[C@H]1O`, the INHIBITION turned out to be 49.9%.

For the compound `CNc1snc(C)c1C(=O)N1CCCC(n2ccnc2)C1` (stereo unspecified), the INHIBITION was 33.8%.

Regarding `COc1c(CNCc2ccnc(N3CCCCC3)c2)c(C)nn1C`, the INHIBITION is listed as 87.3%.

As to `Cn1nc(C2CN(C(=O)c3ccncc3)C2)c2nccnc21`, the INHIBITION is 22%.

`CCC(C)NC(=O)c1sccc1-n1cnnn1` (stereo unspecified): the INHIBITION is on record as -5.22%.

For the compound `CN(C)c1ccc(CNC(=O)NCCc2ccccn2)cn1`, the INHIBITION is -22.9%.

Regarding `CN(c1ccncn1)C1CC2(CCN(C(=O)CCc3cccs3)C2)C1` (stereo unspecified), the INHIBITION was 37.5%.

Consider `CN1CCC2(CC1)C(=O)N(c1cccnc1)c1ccc(F)cc12`, for which the INHIBITION amounted to -45.8%.

In the case of `O=S(=O)(CC1CCCCO1)Nc1cnn(CC(F)F)c1` (stereo unspecified), the INHIBITION is recorded as 9.76%.

`Cc1cc(NC(=O)NCC2(O)CCCC2)ccn1`: the INHIBITION is recorded as 32.3%.

For `N#CCCN(CCN1CCOCC1)Cc1ccc(F)c(Br)c1`, the INHIBITION worked out at 20.4%.

For `O=C1NCC2(CCN(C(=O)c3ccc4c(c3)CCCO4)CC2)O1`, the INHIBITION is 70.4%.

With `Cc1ccc(S(=O)(=O)N2CCN(CCCO)CC2)s1`, the INHIBITION was 30.1%.

In the case of `Cn1cc(-c2cnc(N3CCOCC3)nc2)cc1C(=O)N1CCCC1`, the INHIBITION is on record as -50.9%.

As to `CCOc1cc(CNC(=O)C(C#N)c2nc(C)cs2)ccc1OC(F)F` (stereo unspecified), the INHIBITION was determined as 42.8%.

As for `CC(=O)NCc1cccc(-n2ccnc2-c2cccc(C(=O)O)c2)c1`, the INHIBITION is reported as 62.1%.

With `Cc1cc(N2CCOC(c3ccccn3)C2)nc(N)n1` (stereo unspecified), the INHIBITION stood at 2.6925%.

Consider `Cc1cccnc1NCCNC(=O)[C@H]1CNC[C@@H](C(=O)N2CCCC2)C1`, for which the INHIBITION amounted to 18.5%.

On to `O=C1OCCN1CCNC(=O)C1(N2CCCCC2)Cc2ccccc2C1`, for which the INHIBITION is given as 6.54%.

As for `COCCC(=O)N1CCC(c2ccc3c(NC(C)C)n[nH]c3n2)C1` (stereo unspecified), the INHIBITION was found to be -36.4%.

As for `CC(C)NC(=O)CC1(Cn2cnnn2)CCCCC1`, the INHIBITION is given as 35.8%.

In the case of `CC(C)c1nc(CN(C)C(=O)CCc2ccc3c(c2)OCO3)cs1`, the INHIBITION is recorded as 19.4%.

Turning to `CC1CCCN1Cc1cccc(C(=O)Nc2ccc3[nH]c(=O)oc3c2)c1` (stereo unspecified), the INHIBITION was determined as 74.7%.

With `CN(Cc1cnn(C)c1)C(=O)c1ccnc(OC2CCC2)c1`, the INHIBITION was 46.4%.

As to `O=C1NCC2(CCCN(C(=O)Cn3nc4ccccc4n3)CC2)O1` (stereo unspecified), the INHIBITION came to 4.87%.

Take `Cc1noc(C2CCCN(C(=O)c3scnc3Cl)C2)n1` (stereo unspecified): the INHIBITION is 74.2%.

Turning to `CCN1CCOCC12CCN(c1cnccn1)CC2`, the INHIBITION amounted to 32.1%.

On to `CS(=O)(=O)NC1CCN(C(=O)NCc2cccnc2)CC1`, for which the INHIBITION was 59%.

For `CCCOc1ccc(C(=O)N2CC[C@@H]3CC[C@H](C2)N3)cc1Cl`, the INHIBITION was found to be -4.4%.

On to `Cc1cccc(C(=O)N2Cc3ccccc3C3(CCN(C)CC3)C2)n1`, for which the INHIBITION is reported as 36.9%.

As to `COc1ccc(C)cc1-n1cnnc1C1CCCN(C)C1` (stereo unspecified), the INHIBITION is reported as 29.8%.

For `COCC(=O)N[C@H](C(=O)NC(C)c1cc(C)ccc1C)C(C)C` (stereo partly specified), the INHIBITION is given as 57.4%.

For `COc1ncc(CN2CCC3(CCCN(CC4CCCCC4)C3)C2)cn1` (stereo unspecified), the INHIBITION is 6.94%.

With `O=S(=O)(C1CC1)N1CCO[C@H]2[C@@H](Oc3cccnc3)CC[C@@H]21`, the INHIBITION is 37.1%.

`CC(C)OCCCNC(=O)CN1CCN(c2nccs2)CC1`: the INHIBITION worked out at -20.5%.

Consider `N#CCSCCCN1CCN(C(=O)c2ccc(Cl)cc2)CC1`, for which the INHIBITION stood at 3.47%.

Turning to `c1nc2c(c(N3CCCC(Cn4cncn4)C3)n1)CCC2` (stereo unspecified), the INHIBITION came to 29.2%.

Consider `CC1CN(C)CCN1C(=O)c1cccn1Cc1cccnc1` (stereo unspecified), for which the INHIBITION is listed as 17.9%.

Take `CC(C)Nc1nc2c(cc1C(=O)NCC1CC1)CCN(CC1CC1)CC2`: the INHIBITION turned out to be 71.4%.

With `CN1Cc2ccccc2CC2(CCN(C(=O)N3CCOCC3)CC2)C1=O`, the INHIBITION was 26.5%.

As for `O=C(NCCCn1nc2ccccn2c1=O)NC(C1CC1)C1CC1`, the INHIBITION is reported as 16.3%.

Turning to `Cc1ccccc1OC1CCN(CC(=O)Nc2c(C)nn(C)c2C)CC1`, the INHIBITION worked out at 52.5%.

For the compound `CCc1nc2n(n1)CC(NCc1nc3ccccc3nc1C)CC2` (stereo unspecified), the INHIBITION was determined as 53.3%.

As for `CNCc1ccc(Oc2cncc(C)n2)cc1`, the INHIBITION is -1.84%.

Turning to `Cc1nc(C)n(CC2CCCN(c3ncnc4ccccc34)C2)n1` (stereo unspecified), the INHIBITION stood at 88.2%.

Regarding `CN(Cc1nc(Cc2cccc(C(F)(F)F)c2)no1)CC1CCCCO1` (stereo unspecified), the INHIBITION was determined as 42.1%.

Consider `CCc1noc(C2CCCCN2C(=O)c2sccc2C)n1` (stereo unspecified), for which the INHIBITION is 40.8%.

In the case of `Cc1n[nH]c(-c2ccc(NC(=O)C(C)N3CCN(C)CC3)cc2)n1` (stereo unspecified), the INHIBITION is given as -27.4%.

Regarding `Cc1ccc(CN2CCN(C(=O)c3ccc(CO)cc3)C(C)C2=O)cc1` (stereo unspecified), the INHIBITION worked out at 60.3%.

`CCO[C@@H]1CCN(c2ccc(C)nn2)[C@@H]1Cc1cnn(C)c1`: the INHIBITION is 24.8%.

`Cc1n[nH]c(C2CN(CC(=O)NCc3cccs3)CCO2)n1` (stereo unspecified): the INHIBITION turned out to be 8.9%.

As to `Cc1ccc2c(n1)N(Cc1ccncc1)CCN(S(C)(=O)=O)C2`, the INHIBITION is on record as 36.9%.

In the case of `CS(=O)(=O)c1ccc(C(=O)N2CCCC(n3cccn3)C2)cc1` (stereo unspecified), the INHIBITION is recorded as 18.8%.

For the compound `c1ccc(Cc2nc(CNC3CCOC4(CCOCC4)C3)no2)cc1` (stereo unspecified), the INHIBITION amounted to -40.7%.

Consider `Cc1nc(=O)c2ccccc2n1C1=CCN(CC(=O)NC(C)C)CC1`, for which the INHIBITION worked out at 23.9%.

As for `Cc1nc(C)c(Cc2nc(C3CC3)n[nH]2)c(=O)[nH]1`, the INHIBITION was 29%.

Values taken from ChEMBL document CHEMBL4513216, “Probing the Open Global Health Chemical Diversity Library for Multistage-Active Starting Points for Next-Generation Antimalarials” (ACS Infect Dis, 2020).
